“And” between values parts separate entries of the source, which are not always exact repeats. Equal values may be shown once. Inconclusive results are not listed. The source made the active and inactive calls. Rule for the calls, unless noted: active = hit-call score of the fitted dose curve at least 0.9, where 1 is the maximum; inactive = score below 0.9.
Experiments:
DIO1 (gene 1733) = assay: CCTE_GLTED_hDIO1: CCTE's human Deiodinase 1 (DIO1) Inhibition Assay, Great Lakes Toxicology and Ecology Division (GLTED) Lab (AID 2283987; active = hit-call score of the fitted dose curve at least 0.9, where 1 is the maximum;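 note: isolated human DIO1 enzyme in a cell-free setup rather than cells; enzyme activity read as free iodide liberated from substrate via Sandell-Kolthoff colorimetry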)
How it was run: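 Chemicals are tested on human DIO1 without cells for 3 h. Uninhibited enzyme frees iodide, which speeds cerium(IV) reduction by arsenic and is read by spectrophotometry.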

[1] = CCTE_Simmons_MITO_max_resp_rate: CCTE's HepG2 Seahorse XF Respirometric Screening Assay at Maximal Respiratory State [uncoupled], Simmons Lab (AID 2284002); conditions: actives raise or lower the signal
How it was run: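 Uncoupled (FCCP) respiration of HepG2 cells served as the endpoint, with measurements at 6-minute intervals across a 72-minute run and compounds dosed at 7 concentrations up to 100 uM final.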

[2] = CCTE_Shafer_MEA_acute_spike_number: CCTE's Neural Acute Assay for Total Number of Spikes, Shafer Lab (AID 2284008);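 for AC50: curve fitted for decrease in spike count so AC50 reflects inhibitors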
How it was run: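 Using an adaptive detector set to 8x rms noise, spikes were counted in 40-min windows before and after compound addition (0.03-40 uM) to rat cortical networks at 37 C; the well-level change from baseline was analysed relative to DMSO.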

[3] = CCTE_Shafer_MEA_acute_firing_rate_mean: CCTE's Neural Acute Assay for Mean Firing Rate, Shafer Lab (AID 2284009);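 note: analyzed for loss of signal so actives lower firing rate relative to DMSO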
How it was run: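 Read-out: well-mean spike rate (spikes/recording length/electrodes), % change from 40 min pre-dose baseline to 40 min with compound. Rat cortical cultures, DIV 13 or 15, 37 C; 0.03-40 uM; DMSO as negative control.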

[4] = CCTE_Harrill_HTTr_Viability_MCF7: CCTE's 6-hour Cell Viability Assessment for the High-Throughput Transcriptomics (HTTr) Platform, in MCF-7 cells cultured in DMEM + 10% fetal bovine serum, Harrill Lab (AID 2284010)
How it was run: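 Viability measured through PI dye exclusion by high-content imaging at 6 h post-dosing.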

[5] = CCTE_Harrill_HTTr_Apoptosis_MCF7: CCTE's 6-hour Apoptosis Assessment for the High-Throughput Transcriptomics (HTTr) Platform, in MCF-7 cells cultured in DMEM + 10% fetal bovine serum, Harrill Lab (AID 2284011)
How it was run: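 Apoptosis in MCF-7 cells grown in DMEM with 10% fetal bovine serum was scored after a six hour exposure by high content imaging of caspase-3/7 activation (CellEvent Caspase 3/7 Green), with DMSO serving as negative control and baseline.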

[6] = CCTE_Harrill_HTTr_CellCount_MCF7: CCTE's Cell Proliferation Assessment for the High-Throughput Transcriptomics (HTTr) Platform, Harrill Lab (AID 2284012; active = hit-call score of the fitted dose curve at least 0.9, where 1 is the maximum;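 note: count of Hoechst-stained nuclei per well by high-content imaging in MCF-7 cells; cells exposed to compound for six hours; intended direction is loss of nuclei count meaning fewer cells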)
How it was run: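 Nuclei counting (Hoechst, high content imaging) in MCF-7 after a 6 h treatment at eight concentrations. Activity fitted bidirectionally, DMSO as negative control.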

[7] = CCTE_Shafer_MEA_acute_burst_number: CCTE's Neural Acute Assay for Single-Electrode Bursts, Shafer Lab (AID 2284013)
How it was run: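 Rat cortical cultures, DIV 13/15; 40 min baseline, then 40 min with compound 0.03-40 uM, 37 C. Spikes: 300-5000 Hz band-pass, threshold 8x rms noise. Readout = % change in single-electrode bursts vs baseline, loss-of-signal fit.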

[8] = CCTE_Shafer_MEA_acute_burst_duration_mean: CCTE's Neural Acute Assay for Mean Burst Duration, Shafer Lab (AID 2284014);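 note: hits are decreases in mean burst duration relative to DMSO controls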
How it was run: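 Primary rat cortical neurons on 16-electrode MEA wells, treated on DIV 13 or 15 with compound (0.03-40 uM; ≥3 wells each). 40-min baseline and 40-min exposure recordings at 37 C; percent change in mean burst duration per well versus DMSO.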

[9] = CCTE_Shafer_MEA_acute_interburst_interval_mean: CCTE's Neural Acute Assay for Mean Interburst Interval, Shafer Lab (AID 2284016);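 note: percent change of mean interburst interval versus each well's own pre-dose baseline; curves fitted for decrease in interburst interval relative to DMSO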
How it was run: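 Primary rat cortical neurons on 16-electrode MEA wells were recorded 40 min at baseline on DIV 13 or 15, then 40 min after compound (0.03-40 uM), at 37 C. Value is percent change in mean interburst interval per well, DMSO as negative control.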

[10] = CCTE_Shafer_MEA_acute_burst_percentage_mean: CCTE's Neural Acute Assay for Percentage of Spikes in a Burst, Shafer Lab (AID 2284017);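 for AC50: curve fitted for loss of signal so potency reflects decreased burst percentage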
How it was run: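 Primary rat cortical neurons on 16-electrode MEA wells; 40 min baseline recorded at DIV 13 or 15, then 40 min after compound (0.03-40 uM) at 37 C. Well-mean fraction of spikes in single-electrode bursts; percent change from baseline, DMSO as negative control.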

[11] = CCTE_Shafer_MEA_acute_burst_percentage_std: CCTE's Neural Acute Assay for Standard Deviation of Burst Percentage, Shafer Lab (AID 2284018);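 note: fitted in the negative direction so actives lower burst percentage SD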
How it was run: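 Primary rat cortical neurons on 16-electrode MEA wells were recorded 40 min at baseline (DIV 13 or 15), then 40 min after compound (0.03-40 uM), at 37 C. Well value is SD across electrodes of spikes-in-bursts/total spikes; endpoint is percent change, DMSO-referenced.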

[12] = CCTE_Shafer_MEA_acute_per_network_burst_spike_number_mean: CCTE's Neural Acute Assay for Average Number of Spikes in a Network Burst, Shafer Lab (AID 2284019)
How it was run: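 Primary rat cortical neurons on 16-electrode MEA wells, DIV 13 or 15, 37 C; 40-min baseline then 40-min recording with compound (0.03-40 uM). Spikes per network burst (total spikes/number of bursts) expressed as percent change from baseline, DMSO reference.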

[13] = CCTE_Shafer_MEA_acute_per_network_burst_spike_number_std: CCTE's Neural Acute Assay for Standard Deviation of Number of Spikes in a Network Burst, Shafer Lab (AID 2284020);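 note: fitted for decrease in spike-number SD versus DMSO so actives lower it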
How it was run: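 Primary rat cortical neurons on 48-well MEAs (16 electrodes/well) recorded at DIV 13 or 15: 40-min baseline, then 40 min with compound (0.03-40 uM), 37 C. Value is percent change in SD of spikes per network burst, relative to DMSO.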

[14] = CCTE_Shafer_MEA_acute_per_network_burst_electrodes_number_mean: CCTE's Neural Acute Assay for Mean Number of Electrodes in a Network Burst, Shafer Lab (AID 2284021);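 note: curves fitted for decreases only so hits reduce electrodes per burst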
How it was run: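 Percent change from baseline in average electrode count per network burst, rat cortical cultures on 48-well MEAs; 40-min recordings each side of exposure, DIV 13 or 15; threshold 8x rms noise; DMSO as negative control.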

[15] = biological target: Nucleoli Translocation, AR (gene 367) (UniProt P10275); assay: UPITT_HCI_U2OS_AR_TIF2_Nucleoli_Antagonist: University of Pittsburgh U2OS Androgen Receptor-Transcriptional Intermediary Factor 2 (AR-TIF2) Antagonism High Content Imaging Assay for Nucleoli Translocation (AID 2283997; active = hit-call score of the fitted dose curve at least 0.9, where 1 is the maximum)
Sequence of Nucleoli Translocation, AR (gene 367) (P10275 whole entry, looked up, the tested form may be a part): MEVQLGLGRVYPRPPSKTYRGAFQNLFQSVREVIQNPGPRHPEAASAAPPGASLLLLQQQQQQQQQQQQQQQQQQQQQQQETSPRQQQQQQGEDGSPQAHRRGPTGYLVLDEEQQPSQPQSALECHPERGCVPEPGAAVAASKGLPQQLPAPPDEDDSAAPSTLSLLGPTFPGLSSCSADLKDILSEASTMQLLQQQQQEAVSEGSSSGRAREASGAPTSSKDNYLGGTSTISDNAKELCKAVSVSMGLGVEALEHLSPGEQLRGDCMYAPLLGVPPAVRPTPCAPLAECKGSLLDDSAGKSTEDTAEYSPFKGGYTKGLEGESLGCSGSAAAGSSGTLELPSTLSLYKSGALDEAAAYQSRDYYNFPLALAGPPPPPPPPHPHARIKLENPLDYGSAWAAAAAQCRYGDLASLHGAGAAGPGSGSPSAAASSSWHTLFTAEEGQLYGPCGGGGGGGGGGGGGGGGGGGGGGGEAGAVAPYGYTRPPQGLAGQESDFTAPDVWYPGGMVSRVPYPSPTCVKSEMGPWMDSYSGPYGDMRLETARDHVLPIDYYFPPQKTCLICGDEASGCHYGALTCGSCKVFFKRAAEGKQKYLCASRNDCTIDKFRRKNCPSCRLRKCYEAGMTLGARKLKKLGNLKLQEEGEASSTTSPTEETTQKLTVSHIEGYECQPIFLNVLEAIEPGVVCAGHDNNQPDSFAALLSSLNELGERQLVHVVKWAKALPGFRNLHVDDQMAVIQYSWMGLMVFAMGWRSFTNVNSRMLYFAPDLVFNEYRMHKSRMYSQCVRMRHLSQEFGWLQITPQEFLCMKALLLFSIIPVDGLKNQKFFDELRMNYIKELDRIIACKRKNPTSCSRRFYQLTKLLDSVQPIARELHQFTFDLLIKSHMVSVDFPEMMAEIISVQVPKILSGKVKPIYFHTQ
How it was run: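 U2OS cells expressing RFP-tagged human AR and GFP-tagged TIF2 were imaged by high-content fluorescence microscopy for red AR signal in the nucleolar region. Compounds were screened at 20 uM final (0.2% DMSO), with activity fitted relative to DHT as baseline.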

[16] = biological target: Nucleoli Translocation, AR (gene 367) (UniProt P10275); assay: UPITT_HCI_U2OS_AR_TIF2_Nucleoli_Agonist: University of Pittsburgh U2OS Androgen Receptor-Transcriptional Intermediary Factor 2 (AR-TIF2) Agonism High Content Imaging Assay for Nucleoli Translocation (AID 2283998; active = hit-call score of the fitted dose curve at least 0.9, where 1 is the maximum)
How it was run: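 High-content images quantify nucleolar accumulation of RFP-fused AR in cells also expressing GFP-TIF2; the endpoint is fitted as signal gain versus DMSO controls across final concentrations of 0.195 to 50 uM.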

[17] = biological target: Ratio of Nucleoli Translocation and Cytoplasm, AR (gene 367) (UniProt P10275); assay: UPITT_HCI_U2OS_AR_TIF2_Nucleoli_Cytoplasm_Ratio_Antagonist: University of Pittsburgh U2OS Androgen Receptor-Transcriptional Intermediary Factor 2 (AR-TIF2) Antagonism High Content Imaging Assay for Ratio of Nucleoli Translocation and Cytoplasm (AID 2283999; active = hit-call score of the fitted dose curve at least 0.9, where 1 is the maximum;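 note: antagonists lower the DHT-driven ratio of nucleolar to cytoplasmic red signal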)
Sequence of Ratio of Nucleoli Translocation and Cytoplasm, AR (gene 367) (P10275 whole entry, looked up): as the sequence (P10275 whole entry, looked up, the tested form may be a part) above
How it was run: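 High-content imaging quantifies the red nucleolar:cytoplasmic fluorescence ratio in U2OS cells with AR-RFP and TIF2-GFP. Final concentrations are 20 uM (screen) or 0.195–50 uM (dose response), analysed against DHT as baseline.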

[18] = biological target: Ratio of Nucleoli Translocation and Cytoplasm, AR (gene 367) (UniProt P10275); assay: UPITT_HCI_U2OS_AR_TIF2_Nucleoli_Cytoplasm_Ratio_Agonist: University of Pittsburgh U2OS Androgen Receptor-Transcriptional Intermediary Factor 2 (AR-TIF2) Agonism High Content Imaging Assay for Ratio of Nucleoli Translocation and Cytoplasm (AID 2284000; active = hit-call score of the fitted dose curve at least 0.9, where 1 is the maximum;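 note: hits raise the red nucleolar to cytoplasm ratio above vehicle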)
How it was run: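 U2OS cells expressing RFP-tagged human AR and GFP-tagged TIF2 were imaged by high-content fluorescence microscopy. The endpoint is the ratio of nucleolar to cytoplasmic red fluorescence, fitted for gain of signal relative to DMSO. Concentration-response spanned 0.195 to 50 uM final (0.5% DMSO).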

[19] = CCTE_Simmons_MITO_viability: CellTiter-Glo Viability Assessment for CCTE's HepG2 Seahorse XF Respirometric Screening Assay [post-hoc], Simmons Lab (AID 2284007; active = hit-call score of the fitted dose curve at least 0.9, where 1 is the maximum;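 for AC50: cells exposed to chemical for 90 min before the ATP read; actives lower ATP signal relative to DMSO baseline meaning reduced viability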)
How it was run: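 HepG2 cells; test chemical 7 conc. (125 nM–100 uM final) × 90 min; then luminescent ATP detection. DMSO vehicle. Positive control dichlone, 8 conc. from 10 nM to 100 uM final. Loss-of-signal endpoint.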

Measured: AC50

CN(C)[C@@H]1C(=O)C(C(N)=O)=C(O)[C@@]2(O)C(=O)C3=C(O)c4c(O)cccc4[C@@](C)(O)[C@H]3[C@H](O)[C@@H]12
inactive: [1] | [2] | [3] | [4] | [5] | [6] | [7] | [8] | [9] | [10] | [11] | [12] | [13] | [14]
active: DIO1 (gene 1733) 29.8 µM and 15.9 µM and 27.1 µM

COc1ccc(C(=CC(=O)N2CCOCC2)c2ccc(Cl)cc2)cc1OC
inactive: [16] | [18] | [4] | [5] | [6]
active: [15] 3.21 µM | [17] 2.52 µM

CC(COc1ccc(Oc2ccccc2)cc1)Oc1ccccn1 (centres undefined)
active: [2] 20 µM | [3] 20 µM | [8] 20 µM | [10] 10.3 µM | [11] 20 µM | [13] 10.1 µM | [14] 20 µM
inactive: [15] | [17] | [1] | [4] | [5] | [6] | [7] | [9] | [12]

Cc1nn(-c2cc(NS(C)(=O)=O)c(Cl)cc2Cl)c(=O)n1C(F)F
inactive: [15] | [16] | [17] | [18] | [4] | [5] | [6]

C#CCC1=C(C)C(OC(=O)C2C(C=C(C)C)C2(C)C)CC1=O (centres undefined)
inactive: [19] | [4] | [5] | [9] | [12]
active: [1] 33.7 µM | [2] 27.4 µM | [3] 27.4 µM | [7] 13.3 µM | [8] 15.5 µM | [10] 12.7 µM | [11] 19.9 µM | [13] 19.9 µM | [14] 5.78 µM

N#CSCSC#N
active: [15] 16.5 µM | [17] 12.7 µM | [1] 50 µM | [19] 67.6 µM | [6] 92.6 µM | [9] 30.5 µM | [10] 27 µM
inactive: [16] | [2] | [3] | [4] | [5] | [7] | [8] | [11] | [12] | [13] | [14]

COP(=O)(OC)SCn1c(=O)oc2cc(Cl)cnc21
inactive: [15] | [16] | [17] | [18] | [4] | [5] | [6]
